These results are taken from PubChem BioAssay (NCI).

The structures appear in SMILES notation. This is part of a sample that, as a whole, favours compounds with a hit. Of some 83,000 tested, about 20% had one in any assay.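 Single-concentration screen, 48 h exposure, 96-well plates. Endpoint: percent growth. Below 10 = active.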 Unmarked numbers belong to inactive results. Activity calls are given as the source filed them.

Among the test systems are HT29 colon; SNB-75 CNS; SNB-19 CNS; U251 CNS; PC-3 prostate; SK-MEL-5 melanoma; UACC-62 melanoma; LOX IMVI melanoma; SK-MEL-28 melanoma.
Holding throughout (test): NCI-60 one-dose screen, 48 h (100 = growth as untreated, 0 = no growth, -100 = all killed)
Conditions in all cases: 10 µM unless noted

On to `COC(=O)CCc1n(Cc2ccc3ccccc3c2)c2ccccc2[n+]1Cc1ccc2ccccc2c1`, for which the growth with HT29 colon was -25.5% (active); with SNB-75 CNS it was -8.15% (active); in the experiment on SNB-19 CNS, 16%; with U251 CNS it was 8.5% (active); in the experiment on PC-3 prostate, 6.6% (active); in the experiment with SK-MEL-5 melanoma, -92.9% (active). For the same molecule, the growth in the experiment with UACC-62 melanoma is -54% (active); in the experiment on LOX IMVI melanoma it was -59.3% (active); with SK-MEL-28 melanoma, 4.8% (active).

As for `S=C(Nc1ccc(Cl)cc1)c1ccccn1`, the growth in the experiment with HT29 colon was 94.1%; in the experiment with SNB-75 CNS it was 79.7%; in the experiment with SNB-19 CNS, 92.2%; in the experiment with U251 CNS, 88.6%; with PC-3 prostate it was 85.6%; in the experiment on SK-MEL-5 melanoma, 94.1%. In addition, the figures for the growth in the experiment with UACC-62 melanoma, in the experiment with LOX IMVI melanoma and with SK-MEL-28 melanoma were 82.5%, 88.4% and 107%, respectively.

Take `Cc1nccc2c3ccc(OCc4cn(-c5ccc(Cl)cc5)nn4)cc3n(CC(C)C)c12`: the growth is 1.3% (active) in the experiment on HT29 colon; 55.8% with SNB-75 CNS; 38.9% in the experiment with SNB-19 CNS; 26.9% in the experiment on U251 CNS; 17.4% with PC-3 prostate; -78.3% (active) with SK-MEL-5 melanoma. Further, the results for the growth with UACC-62 melanoma, in the experiment on LOX IMVI melanoma and with SK-MEL-28 melanoma were 24.2%, 3.05% (active) and 25.2%, respectively.

With `O=C(Nc1ccc2ncnc(Nc3cccc(C(F)(F)F)c3)c2c1)c1cccs1`, the growth in the experiment on HT29 colon is 18%; in the experiment on SNB-75 CNS, 89.2%; with SNB-19 CNS, 40.1%; in the experiment on U251 CNS, 17%; in the experiment with PC-3 prostate, 20.9%; in the experiment on SK-MEL-5 melanoma, 61.1%. In addition, the figures for the growth with UACC-62 melanoma, with LOX IMVI melanoma and with SK-MEL-28 melanoma were 67.5%, 65.5% and 89.1%, respectively.

As to `Cn1c2c(c3ccc(-c4ccn[nH]4)cc3c1=O)C(=O)c1ccccc1-2`, the growth is 18.9% in the experiment with HT29 colon; 71% in the experiment with SNB-75 CNS; 27.4% in the experiment with SNB-19 CNS; 13.5% with U251 CNS; 63.2% in the experiment on PC-3 prostate; 21.1% in the experiment on SK-MEL-5 melanoma. Also, the figures for the growth with UACC-62 melanoma, in the experiment with LOX IMVI melanoma and in the experiment on SK-MEL-28 melanoma were 47.9%, 0.163% (active) and 88.6%, respectively.

Consider `COc1cc(C(=O)Nc2cc(OC)c3ccn(C)c3c2)cc2c1C[C@]1(C)CC[C@@H](O)C(C)(C)[C@H]1O2`, for which the growth in the experiment on HT29 colon was 5.58% (active); with SNB-75 CNS, -9.5% (active); in the experiment with SNB-19 CNS, 33.3%; in the experiment with U251 CNS it was 16.5%; in the experiment on PC-3 prostate it was 3.01% (active); with SK-MEL-5 melanoma it was -34.8% (active). Also, the growth was -8.05% (active) in the experiment with UACC-62 melanoma, -14.6% (active) in the experiment on LOX IMVI melanoma and 13.4% in the experiment on SK-MEL-28 melanoma.

As for `CC(=O)c1c(OCC#N)ccc2c(C)cc(=O)oc12`, the growth with HT29 colon is 117%; in the experiment on SNB-75 CNS, 103%; with SNB-19 CNS, 97.2%; in the experiment with U251 CNS, 94.9%; in the experiment with PC-3 prostate it was 87.2%; with SK-MEL-5 melanoma, 104%. Also, the growth in the experiment on UACC-62 melanoma is 96.5%; in the experiment on LOX IMVI melanoma it was 100%; with SK-MEL-28 melanoma, 93%.

As for `Cc1cc(C)n(-c2nc(-c3cccs3)c(C#N)c(=O)[nH]2)n1`, the growth is 100% in the experiment on HT29 colon; 89.2% in the experiment on SNB-75 CNS; 96.3% with SNB-19 CNS; 90.8% in the experiment on U251 CNS; 94.2% in the experiment with PC-3 prostate; 102% in the experiment with SK-MEL-5 melanoma. The growth is 94.8% in the experiment with UACC-62 melanoma, 84.7% with LOX IMVI melanoma and 99.8% in the experiment with SK-MEL-28 melanoma.

For the molecule `COc1ccc(/C=C(/C(=O)N2CCCC2)c2cc(OC)c(OC)c(OC)c2)cc1`, the growth is 11.6% in the experiment with HT29 colon; 32% in the experiment with SNB-75 CNS; 46.8% with SNB-19 CNS; 25.1% in the experiment on U251 CNS; 26.3% in the experiment with PC-3 prostate; 15% with SK-MEL-5 melanoma. In addition, the growth with UACC-62 melanoma was 44.1%; with LOX IMVI melanoma it was 54.2%; in the experiment on SK-MEL-28 melanoma, 73.9%.

Take `COCCc1n(Cc2ccc3ccccc3c2)c2ccccc2[n+]1Cc1ccc2ccccc2c1`: the growth in the experiment with HT29 colon was -61.3% (active); in the experiment with SNB-75 CNS, -39.7% (active); in the experiment with SNB-19 CNS, -73.8% (active); in the experiment on U251 CNS, -89.8% (active); with PC-3 prostate, -14.5% (active); in the experiment on SK-MEL-5 melanoma it was -97.5% (active). Further, the growth in the experiment on UACC-62 melanoma is -89.3% (active); in the experiment with LOX IMVI melanoma it was -92.5% (active); in the experiment on SK-MEL-28 melanoma it was -46.4% (active).

On to `COc1ccc2[nH]c3nc4cnccc4cc3c2c1`, for which the growth is 99.7% in the experiment with HT29 colon; 97.5% in the experiment with SNB-75 CNS; 105% in the experiment on SNB-19 CNS; 98.9% in the experiment on U251 CNS; 104% in the experiment with PC-3 prostate; 108% in the experiment on SK-MEL-5 melanoma. In addition, the growth was 117% in the experiment on UACC-62 melanoma, 105% with LOX IMVI melanoma and 114% in the experiment on SK-MEL-28 melanoma.

`O=C(/C(=C/c1ccc([N+](=O)[O-])cc1)SCc1ccccc1)c1ccc(Cl)cc1`: the growth with HT29 colon was 52%; in the experiment on SNB-75 CNS it was 85%; in the experiment with SNB-19 CNS it was 70.6%; in the experiment on U251 CNS, 61.6%; in the experiment with PC-3 prostate, 60.9%; in the experiment on SK-MEL-5 melanoma it was 73%. The growth was 9.57% (active) in the experiment on UACC-62 melanoma, 32.6% with LOX IMVI melanoma and 94.6% in the experiment with SK-MEL-28 melanoma.

Regarding `COc1cc(C2=NN(c3ccccc3)C(c3cccc(Nc4ccnc5cc(C(F)(F)F)ccc45)c3)C2)cc(OC)c1OC` (stereo not drawn), the growth with HT29 colon was 71%; in the experiment with SNB-75 CNS, 106%; in the experiment with SNB-19 CNS, 92.8%; in the experiment on PC-3 prostate, 72.4%; in the experiment with SK-MEL-5 melanoma, 89.8%; in the experiment with UACC-62 melanoma, 83.5%. For the same molecule, the growth in the experiment on LOX IMVI melanoma is 81.9%; in the experiment with SK-MEL-28 melanoma, 100%.

In the case of `COc1cccc(NC(=O)Nc2ccc(Oc3ncnc4[nH]c(C)c(C)c34)cc2)c1`, the growth with HT29 colon is 75.4%; in the experiment on SNB-75 CNS it was 87.2%; with SNB-19 CNS, 89.7%; in the experiment on U251 CNS, 76.9%; with PC-3 prostate, 80.8%; in the experiment with SK-MEL-5 melanoma, 88%. In addition, the growth was 74.2% in the experiment on UACC-62 melanoma, -54.9% (active) in the experiment on LOX IMVI melanoma and 103% in the experiment with SK-MEL-28 melanoma.

Regarding `Cc1cccc(C)c1NCc1nnc(-c2ccc(O)cc2)o1`, the growth in the experiment with HT29 colon is 106%; with SNB-75 CNS it was 77.8%; in the experiment with SNB-19 CNS, 108%; in the experiment on U251 CNS, 105%; in the experiment with PC-3 prostate, 95.1%; in the experiment on SK-MEL-5 melanoma, 101%. The growth in the experiment with LOX IMVI melanoma was 96.8%; with SK-MEL-28 melanoma, 102%.

On to `Cc1ccc2nc3nc4ccc[nH]c4cc3c2c1`, for which the growth in the experiment on HT29 colon was 76.8%; with SNB-75 CNS, 72.3%; in the experiment with SNB-19 CNS it was 97.3%; with U251 CNS it was 92.5%; in the experiment on PC-3 prostate it was 87.5%; in the experiment with SK-MEL-5 melanoma, 71.7%. Moreover, the results for the growth in the experiment with UACC-62 melanoma, in the experiment with LOX IMVI melanoma and in the experiment with SK-MEL-28 melanoma were 94.3%, 97.9% and 116%, respectively.

With `COc1ccc(/C=C/C(=O)/C=C(/C=C/c2ccc(OC)c(OC)c2)OB(F)F)cc1OC`, the growth was 3% (active) in the experiment with HT29 colon; 76.8% in the experiment on SNB-75 CNS; 52.9% with SNB-19 CNS; 8.37% (active) in the experiment with U251 CNS; 31.5% in the experiment on PC-3 prostate; 56.6% in the experiment with SK-MEL-5 melanoma. Further, the growth in the experiment on UACC-62 melanoma is 52.6%; in the experiment on LOX IMVI melanoma, 5.12% (active); in the experiment with SK-MEL-28 melanoma, 29.6%.

In the case of `CCN1CCN(c2ccc(NC(=O)Nc3nc4ccc(-c5ccccc5OC)cc4s3)cc2)CC1`, the growth in the experiment on HT29 colon is -92% (active); in the experiment on SNB-75 CNS, -19.8% (active); in the experiment with SNB-19 CNS, -82.8% (active); in the experiment on U251 CNS, -87% (active); in the experiment on PC-3 prostate, -83.8% (active); with SK-MEL-5 melanoma it was -98.8% (active). The growth is -85.3% (active) with UACC-62 melanoma, -86.4% (active) in the experiment on LOX IMVI melanoma and -79.3% (active) in the experiment on SK-MEL-28 melanoma.

With `O=C1NN(c2ccccc2)C(c2ccc3c(c2)OCO3)N2CCC[C@@H]12` (stereo partly drawn), the growth was 85.8% in the experiment on HT29 colon; 93.6% with SNB-75 CNS; 103% with SNB-19 CNS; 95.1% with U251 CNS; 90.7% in the experiment with PC-3 prostate; 106% with SK-MEL-5 melanoma. In addition, the growth in the experiment on UACC-62 melanoma was 92%; in the experiment with LOX IMVI melanoma, 91.9%; with SK-MEL-28 melanoma, 111%.

`CN(C)CCCn1c2c(c3cc(-c4cccc(S(N)(=O)=O)c4)ccc3c1=O)C(=O)c1ccccc1-2`: the growth was -6.96% (active) in the experiment on HT29 colon; 59.1% with SNB-75 CNS; 64.8% in the experiment on SNB-19 CNS; 47.5% in the experiment on U251 CNS; 67.3% in the experiment on PC-3 prostate; 85.3% in the experiment on SK-MEL-5 melanoma. The results for the growth in the experiment with UACC-62 melanoma, in the experiment on LOX IMVI melanoma and in the experiment with SK-MEL-28 melanoma were 77.3%, 56.3% and 113%, respectively.
